HTT cytoprotect – protects HTT-Q103 PC12 cells, measured by ATP; PC12 HTT-Q103 induced, cytoprotection, ATP luminescence, 40 h; Potency, µM (series often up to 56.4 µM), usual class: activators; 230,000 tested, 0.14% active; AID 1471; further: nearly all actives have a fitted effect of over 45% in size
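Rat PC12, Q103 Htt exon1-GFP fusion, ecdysone promoter; tebufenozide inducer 100 nM final; compound titration; qHTS, 1500 cells/well; ATPlite luminescent read.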
HttQ103 aggreg – inhibitors of mutant huntingtin aggregate formation in PC12 cells; PC12 HttQ103-GFP aggregates, Acumen cytometry, 40 h; Potency, µM (highest dose often 46.1 µM), actives largely listed as inhibitors; 220,000 tested, 1.1% active; further: nearly all actives have a fitted effect of over 60% in size
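Huntingtin Q103 exon 1–GFP aggregates in induced PC12 cells (100 nM tebufenozide) were quantified by cytometry from lysates, with compounds dosed in titration.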
PINK1 modulator – changes PINK1 expression; PINK1 immunofluorescence, high-content cytometry, 24 h; Potency, µM (doses to about 76.6 µM), hits mostly activators; AID 624263; 410,000 tested, 0.2% active; active means well fitted activation curve with a large enough effect; inconclusive means small, poorly fitted or top-dose-only effect; cell line not stated here; further: nearly all actives have a fitted effect of over 65% in size
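Fluorescence from anti-PINK1 antibody, together with nuclear and cell stains, was scanned on a laser-scanning cytometer. Before staining, stable-line cells were incubated 24 hours with compounds at 5 concentrations; primary antibody 12 h at 10 degrees C.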
Epigenetic reg – epigenetic control regulation, reporter derepression. murine LDR cells, GFP reporter derepression, 30 h. 280,000 tested, 0.2% active. Potency, µM (doses to about 53.9 µM), most hits filed as activators; further: nearly all actives have a fitted effect of over 60% in size
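Murine LDR cells carrying a silenced, genomically integrated CMV-driven GFP reporter were exposed to compound for 30 hours at 37 C. After PBS washes, GFP-positive cells (20–120 um objects) were counted by laser-scanning microplate cytometry.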
TSG101-PTAP inh – blocks PTAP/TSG101 interaction to inhibit HIV-1 budding; Q99816; Fluorescence polarization, FITC-PTAP peptide / Tsg101 binding; Potency, µM (titrated, usually from 115 µM), usual class: inhibitors; 340,000 tested, under 10 active; active means well fitted inhibition curve with a large enough effect in the main read-out, with a control signal flat, not every such curve was filed as active; inconclusive means small, poorly fitted or top-dose-only effect, or effect the other way, or a change in a side signal; inactive means no such curve, though single readings can be large or run the other way
Target sequence (Q99816 whole entry, looked up): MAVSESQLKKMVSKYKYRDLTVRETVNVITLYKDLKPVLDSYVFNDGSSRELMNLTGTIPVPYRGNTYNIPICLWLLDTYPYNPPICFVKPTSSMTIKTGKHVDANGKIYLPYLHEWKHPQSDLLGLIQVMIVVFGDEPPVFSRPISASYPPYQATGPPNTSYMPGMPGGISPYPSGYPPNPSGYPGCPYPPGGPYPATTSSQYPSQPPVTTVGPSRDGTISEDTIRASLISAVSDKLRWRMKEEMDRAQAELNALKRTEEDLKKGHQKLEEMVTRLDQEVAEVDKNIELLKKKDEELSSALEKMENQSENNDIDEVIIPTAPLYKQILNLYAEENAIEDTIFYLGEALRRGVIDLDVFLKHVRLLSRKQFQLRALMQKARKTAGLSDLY
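Steps: Tsg101 binding domain dispensed (10 uM final), compounds pinned in DMSO, FITC-labeled PTAP-motif peptide added (50 nM final); after 20 min binding at room temperature, polarization measured.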
Apoferritin bind – candidate novel general anesthetic via apoferritin binding | P02791 | apoferritin/1-aminoanthracene competitive binding, fluorescence | 350,000 tested, 0.074% active | Potency, µM (series often up to 77.5 µM), usual class: inhibitors; further: nearly all actives have a fitted effect of over 20% in size
Target sequence (P02791 2-175 limits assumed): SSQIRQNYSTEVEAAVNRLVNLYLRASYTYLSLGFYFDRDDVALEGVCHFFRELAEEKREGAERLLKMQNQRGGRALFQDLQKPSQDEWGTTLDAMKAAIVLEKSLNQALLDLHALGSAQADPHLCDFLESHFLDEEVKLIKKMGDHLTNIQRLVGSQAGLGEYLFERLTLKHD
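Apoferritin-based anesthetic binding model; compound displacement of fluorescent 1-AMA measured as endpoint fluorescence after 10 minutes at room temperature, scaled to free-ligand and complex controls.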
Each line names hits and unclear results; the compound was inactive in the other large screens. The full list was thinned out, with hits kept by preference. Unless noted, the call rests on the fitted dose curve; in most records, active means well fitted curve in the direction sought with a large enough effect; inconclusive means small, poorly fitted or top-dose-only effect, or another doubt; inactive means no such curve, though single readings can be large; an effect the other way counts as inactive or inconclusive.

CSc1ncccc1C(=O)NCC1Cc2cc(F)cc(-c3cncnc3)c2O1 (centres undefined)	none (no result: HTT cytoprotect, HttQ103 aggreg, Epigenetic reg, TSG101-PTAP inh, Apoferritin bind)
c1ccc(C[n+]2cccc3c4ccccc4ccc32)cc1	HttQ103 aggreg 28µM
Cc1nn(-c2ccccc2)c(Cl)c1CN(C(=O)CCl)c1ccc(Cl)cc1	HttQ103 aggreg 25µM
COCCn1c(N2CCN(c3ccccc3)CC2)nc2c1c(=O)n(C)c(=O)n2C	HTT cytoprotect 2µM
CCCCN(CCCC)C(=S)N/N=C/c1c(C)[nH]n(-c2ccccc2)c1=O	HttQ103 aggreg 11µM
COc1cc2nc(=S)n3[nH]c(CCn4nc(C)cc4C)nc3c2cc1OC	HttQ103 aggreg inconclusive, Epigenetic reg 5.01µM
CC(=O)N(Cc1c(C)nn(-c2ccccc2)c1Cl)c1ccc(Cl)cc1	none
Cn1c(=O)n(CCc2ccccc2)c(=O)c2c1nc1n2CCN1c1ccc(Cl)cc1	none (no result: HTT cytoprotect, HttQ103 aggreg, TSG101-PTAP inh)
CC1(C)CC(=O)c2cc(C(=O)Nc3cccc4ccccc34)c(=O)[nH]c2C1	none (no result: HTT cytoprotect, HttQ103 aggreg, Epigenetic reg, TSG101-PTAP inh, Apoferritin bind)
Nc1c(C(=O)C2CC2)sc2nc(-c3cccs3)cc(C(F)(F)F)c12	PINK1 modulator inconclusive, Epigenetic reg 3.5µM, TSG101-PTAP inh inconclusive
Nn1c(SCC(=O)Nc2ccc(F)c(F)c2)nnc1C1CCCCC1	Apoferritin bind 4.5µM
COc1ccc2ccn(S(=O)(=O)c3ccccc3)c2c1	none (no result: HTT cytoprotect, HttQ103 aggreg, Epigenetic reg)
CCOC(=O)c1sc2cc([N+](=O)[O-])cc(SCC(C)C)c2c1N	PINK1 modulator inconclusive, Epigenetic reg 3.16µM
CNC(=O)[C@@H]1C[C@H](NC2CCCCCCC2)CN1Cc1cccc(OC)c1OC	none (no result: HTT cytoprotect, HttQ103 aggreg, Epigenetic reg, TSG101-PTAP inh, Apoferritin bind)
C[C@@H]1CN(Cc2ccc3c(c2)CN(Cc2coc4ccccc4c2=O)CCO3)C[C@H](C)O1	none (no result: HTT cytoprotect, HttQ103 aggreg, Epigenetic reg, TSG101-PTAP inh, Apoferritin bind)
CC(C)c1ccc(S(=O)(=O)NCc2nc3cccnc3n2Cc2ccc(F)cc2)cc1	none (no result: HTT cytoprotect, HttQ103 aggreg, TSG101-PTAP inh)
CC(=O)Oc1ccc2nonc2c1OC(C)=O	none (no result: HTT cytoprotect, HttQ103 aggreg, Epigenetic reg, TSG101-PTAP inh, Apoferritin bind)
COC(C(=O)C(O)C(C)O)C1Cc2cc3cc(OC4CC(OC5CC(O)C(O)C(C)O5)C(O)C(C)O4)c(C)c(O)c3c(O)c2C(=O)C1OC1CC(OC2CC(OC3CC(C)(O)C(O)C(C)O3)C(O)C(C)O2)C(O)C(C)O1 (centres undefined)	HttQ103 aggreg 0.22µM (no result: Epigenetic reg, TSG101-PTAP inh, Apoferritin bind)
CCN1C(=O)CC(CC(=O)N2CCCCC2c2nccs2)(c2ccccc2C)C1=O (centres undefined)	none (no result: HTT cytoprotect, HttQ103 aggreg, Epigenetic reg, TSG101-PTAP inh, Apoferritin bind)
CN1C=CC2=C(C#N)C(N)C(C#N)(C#N)[C@H](c3ccccc3)[C@H]2C1 (some centres undefined)	PINK1 modulator 13µM
Cc1cc(C)c2nc(SCC(=O)N3CC(=O)Nc4ccccc43)c(C#N)cc2c1	Epigenetic reg 10µM
COc1ccc(CN(C)C(=O)CCl)cc1	HTT cytoprotect inconclusive, HttQ103 aggreg 13µM
CCOC(=O)c1cc2c(=O)n3ccccc3nc2n(Cc2ccco2)c1=NC(=O)c1cccc(Br)c1	none (no result: HTT cytoprotect, HttQ103 aggreg, TSG101-PTAP inh)
CCC[C@@H]1O[C@@H]2C[C@@H]3[C@@H]4CCC5=CC(=O)C=C[C@@]5(C)[C@H]4[C@H](O)C[C@@]3(C)[C@@]2(C(=O)CO)O1	none (no result: HttQ103 aggreg, PINK1 modulator, Epigenetic reg, TSG101-PTAP inh, Apoferritin bind)
CC(=O)Nc1cc(OC(C)=O)c2nonc2c1OC(C)=O	HttQ103 aggreg 7.1µM
O=Cc1cnc(N2CCCCC2)s1	none
CC(C)(C)CC(=O)Nc1ccc(Nc2ccccc2)cc1	Apoferritin bind 8.9µM
C(=C\c1ccnc2ccccc12)/c1cccnc1	none (no result: HTT cytoprotect, HttQ103 aggreg, Epigenetic reg, TSG101-PTAP inh, Apoferritin bind)
NC(=O)CS(=O)(=O)c1nc2ccccc2n1Cc1ccccc1F	HTT cytoprotect 25µM
CC(=O)N[C@@H](CCC(=O)O)C(=O)O	HTT cytoprotect 2µM (no result: PINK1 modulator, Epigenetic reg, TSG101-PTAP inh, Apoferritin bind)
CC(C)(C)c1ccc(-c2nnc(SCCC#N)n2C2CCCC2)cc1	HttQ103 aggreg 11.2µM
COC(C(=O)C(O)C(C)O)C1Cc2cc3cc(OC4CC(OC5CC(O)C(O)C(C)O5)C(O)C(C)O4)c(C)c(O)c3c(O)c2C(=O)C1OC1CC(OC2CC(OC3CC(O)C(OC)C(C)O3)C(O)C(C)O2)C(O)C(C)O1 (centres undefined)	none (no result: HTT cytoprotect, HttQ103 aggreg, Epigenetic reg, Apoferritin bind)
Cc1ccc(NC(=O)c2ccc(NCCN)c([N+](=O)[O-])c2)cc1	none
CS(=O)(=O)Nc1ccccc1C(=O)Nc1cc(Cl)cc(Cl)c1	HttQ103 aggreg 8.91µM, PINK1 modulator inconclusive
CCCCN(c1ccccc1)c1ncnc(N)c1[N+](=O)[O-]	HttQ103 aggreg 7.08µM
O=C(NCc1ccccn1)c1cnn(-c2nccc(-c3cc4ccccc4o3)n2)c1C1CC1	none (no result: HTT cytoprotect, HttQ103 aggreg, Epigenetic reg, TSG101-PTAP inh, Apoferritin bind)
CC(C)CC(=O)Nc1ccc(Nc2ccccc2)cc1	Apoferritin bind inconclusive

Screening data (PubChem BioAssay)
